In PubChem BioAssay (Tox21):
Values without a mark were called inactive. Active and inactive are the calls of the source. Calls come from the whole dose curve; as a rule, active = well fitted activation curve with a large enough effect in the repeat runs; inconclusive = weak or mixed curves; inactive = flat fitted curve, though single readings scatter.

These molecules were tested against KiSS-1 receptor (Homo sapiens) (UniProt Q969F8) (assay: Human kisspeptin (KISS1R) small molecule agonists, calcium flux assay in KISS1R-HEK293 cells (AID 1920064)). Settings: KISS1R-HEK293, calcium flux fluorescence, agonist; series mostly up to 76.8 µM; activation: at the top concentration.
Sequence of KiSS-1 receptor (Homo sapiens) (Q969F8 whole entry, looked up): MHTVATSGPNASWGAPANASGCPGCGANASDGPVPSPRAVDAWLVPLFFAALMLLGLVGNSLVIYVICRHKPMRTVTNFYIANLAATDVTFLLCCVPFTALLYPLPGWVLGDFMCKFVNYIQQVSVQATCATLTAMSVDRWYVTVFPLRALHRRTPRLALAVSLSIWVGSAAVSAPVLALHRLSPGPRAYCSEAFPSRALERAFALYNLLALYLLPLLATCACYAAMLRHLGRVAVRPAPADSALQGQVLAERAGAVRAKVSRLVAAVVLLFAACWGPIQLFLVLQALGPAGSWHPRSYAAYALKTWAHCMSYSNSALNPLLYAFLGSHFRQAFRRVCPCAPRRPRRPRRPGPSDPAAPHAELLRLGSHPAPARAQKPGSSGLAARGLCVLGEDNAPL
Outline: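 Intracellular calcium mobilization in KISS1R-HEK293 cells was recorded by fluorescence (Ex/Em 480/540) for 3 min following compound addition to cells pre-loaded 1 h with calcium dye.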
% is set by controls: 0 for no effect and ±100 for the full control effect.

Row | Compound | activation | Potency
1 | Nc1nc(=O)n([C@@H]2O[C@H](CO)[C@@H](O)[C@@H]2F)cc1I | -0.704% [at 35.3 µM] | –
2 | Cc1cc(C)cc(O)c1 | – | inactive
3 | COc1cc(C(=O)N2CCOCC2)cc(OC)c1OC | -0.648% [at 35.3 µM] | –
4 | CCCO | -0.808% | –
5 | CC12CCC(C1)C(C)(C)C2O (configuration not stated) | 1.66% | –
6 | [O]=[Zr] | 1.63% | –
7 | C1CCC(SSC2CCCCC2)CC1 | -1.68% | –
8 | CCCC[C@H]1CN(CC2CCOCC2)C(=O)OC12CCN(C1(C)CCN(C(=O)c3c(C)ncnc3C)CC1)CC2 | 0.193% | –
9 | Cc1ccccc1S(=O)(=O)O | -8.97% | –
10 | NC(=O)c1ccc(N)cc1 | 1.71% | –
11 | FC(F)(F)C(Cl)Br (configuration not stated) | – | inactive
12 | CCCCCCCCSCCO | 5.23% | –
13 | Cc1ccccc1C(N)=O | -0.895% | –
14 | CC12CC3CC(C)(C1)CC(N)(C3)C2 | 3.57% [at 35.3 µM] | –
15 | O[C@@H]([C@H](O)[C@H](O)CBr)[C@H](O)CBr | -0.572% | –
16 | CCOc1ccc(N)c([N+](=O)[O-])c1 | -0.216% | –
17 | CC(=O)NCc1c(I)c(NC(C)=O)c(I)c(C(=O)O)c1I | 0.827% [at 35.3 µM] | –
18 | Nc1cc([N+](=O)[O-])ccc1Cl | 0.26% | –
19 | Cc1c(C(=O)c2c[nH]n(C)c2=O)ccc(S(C)(=O)=O)c1C1=NOCC1 | 2.05% [at 35.3 µM] | –
20 | CC(C[N+](C)(C)C)OC(N)=O (configuration not stated) | 3.48% [at 35.3 µM] | –
21 | O=S(=O)(O)c1ccccc1O | -0.643% | –
22 | Cc1cccc(N(C)C)c1 | 0.987% | –
23 | OCC1CCC(CO)CC1 (configuration not stated) | -0.35% | –
24 | C=CCOC(=O)CCCCCC | 0.114% | –
25 | CCN(CC)S(=O)(=O)c1ccc(C(=O)O)cc1 | 0.362% [at 35.3 µM] | –
26 | NNS(=O)(=O)c1ccc(Oc2ccc(S(=O)(=O)NN)cc2)cc1 | -1.26% | –
27 | O=Cc1ccc(C(=O)O)cc1 | 0.21% | –
